# Test results taken from PubChem BioAssay (NCATS).
# Records with an inconclusive call do not appear. Where a call stands in place of a potency, no number is given. A number with no mark means an inactive call. The source made the active and inactive calls. Calls come from the whole dose curve.
# Experiments:
# [1] = Primary qHTS for inhibitors of SARS-S pseudo-typed particle cell entry (AID 1479145); note: nearly all actives have a fitted effect of over 45% in size; note: potency is the fitted concentration of half-maximal effect
# [2] = Primary qHTS for Huh7 cytotoxicity: counterscreen for inhibitors of MERS-S pseudotyped particle cell entry (AID 1479147)
# [3] = Primary qHTS for Vero E6 cytotoxicity: counterscreen for inhibitors of SARS-S pseudo-typed particle cell entry (AID 1479150); note: potency is the fitted concentration of half-maximal effect
# [4] = Primary qHTS for inhibitors of MERS-S pseudo-typed particle cell entry (AID 1479149); note: nearly all actives have a fitted effect of over 60% in size; note: potency is the fitted concentration of half-maximal effect
structure (smiles),measurement,setting,value
Nc1ncnc2nc[nH]c12,Potency,[1],inactive
same,Potency,[2],inactive
same,Potency,[3],inactive
COc1cc(NS(C)(=O)=O)ccc1Nc1c2ccccc2nc2ccccc12,Potency,[1],0.794 µM (active)
same,Potency,[3],25.1 µM (active)
CC(=O)Nc1c(I)cc(I)c(C(=O)O)c1I,Potency,[1],inactive
same,Potency,[2],inactive
same,Potency,[3],inactive
CCOc1ccc(NS(=O)(=O)c2ccc(N)cc2)nn1,Potency,[2],inactive
same,Potency,[4],inactive
same,Potency,[3],inactive
O=C1CN(/N=C/c2ccc([N+](=O)[O-])o2)C(=O)N1,Potency,[1],inactive
same,Potency,[3],inactive
Cc1cc(O)cc2c1O[C@](C)(CCC[C@H](C)CCC[C@H](C)CCCC(C)C)CC2,Potency,[2],inactive
same,Potency,[4],inactive
same,Potency,[3],inactive
O=C(C1CCCCC1)N1CC(=O)N2CCCc3ccccc3C2C1 (stereo not drawn),Potency,[2],inactive
same,Potency,[4],inactive
same,Potency,[3],inactive
Cc1c(C)c2c(c(C)c1O)CCC(C)(COc1ccc(CC3SC(=O)NC3=O)cc1)O2 (stereo not drawn),Potency,[2],inactive
same,Potency,[4],25.1 µM (active)
same,Potency,[3],inactive
NS(=O)(=O)c1cc(Cl)c(Cl)c(S(N)(=O)=O)c1,Potency,[2],inactive
same,Potency,[4],inactive
same,Potency,[3],inactive
NCC[C@H](O)C(=O)N[C@@H]1C[C@H](N)[C@@H](O[C@H]2O[C@H](CN)[C@@H](O)[C@H](O)[C@@H]2O)[C@H](O)[C@@H]1O[C@H]1O[C@H](CO)[C@@H](O)[C@H](N)[C@@H]1O,outcome,[2],inactive [at 0.573 µM]
same,outcome,[4],inactive [at 0.573 µM]
CCN[C@H]1CN(CCCOC)S(=O)(=O)c2sc(S(N)(=O)=O)cc21,Potency,[1],inactive
same,Potency,[2],inactive
same,Potency,[3],inactive
N#CSCC(=O)O,Potency,[2],inactive
same,Potency,[4],inactive
same,Potency,[3],inactive
CCS(=O)(=O)CCn1c([N+](=O)[O-])cnc1C,Potency,[2],inactive
same,Potency,[4],inactive
same,Potency,[3],inactive
c1ccc2sc(SN3CCOCC3)nc2c1,Potency,[1],inactive
same,Potency,[4],inactive
same,Potency,[3],inactive
Cc1cc2c(cc1S(N)(=O)=O)S(=O)(=O)CCC2,Potency,[1],inactive
same,Potency,[2],inactive
same,Potency,[3],inactive
C[N+](C)(C)CCCCCC[N+](C)(C)C,Potency,[2],inactive
same,Potency,[4],inactive
same,Potency,[3],inactive
CCn1cc(C(=O)O)c(=O)c2cnc(N3CCNCC3)nc21,Potency,[2],inactive
same,Potency,[4],inactive
same,Potency,[3],inactive
O=C(O)CN(CCN(CC(=O)O)CC(=O)O)CCN(CC(=O)O)CC(=O)O,Potency,[2],inactive
same,Potency,[4],inactive
same,Potency,[3],inactive
OCc1ccc(Cl)cc1Cl,Potency,[2],inactive
same,Potency,[4],inactive
same,Potency,[3],inactive
CCCNC(C)C(=O)Nc1c(C)csc1C(=O)OC (stereo not drawn),Potency,[2],inactive
same,Potency,[4],inactive
same,Potency,[3],inactive
CCCCC(CC)CN1CN(CC(CC)CCCC)CC(C)(N)C1 (stereo not drawn),Potency,[2],inactive
same,Potency,[4],inactive
same,Potency,[3],inactive
NC1CCN(c2nc3c(cc2F)c(=O)c(C(=O)O)cn3-c2ccc(F)cc2F)C1 (stereo not drawn),Potency,[2],inactive
same,Potency,[4],inactive
same,Potency,[3],inactive
CCCCCN(CCCOC)C(=O)C(CCC(=O)O)NC(=O)c1ccc(Cl)c(Cl)c1 (stereo not drawn),Potency,[2],inactive
same,Potency,[4],inactive
same,Potency,[3],inactive
NCc1ccc(S(N)(=O)=O)cc1,Potency,[2],inactive
same,Potency,[4],inactive
same,Potency,[3],inactive
COc1ccc(C(=O)c2ccccc2O)c(O)c1,Potency,[2],inactive
same,Potency,[4],inactive
same,Potency,[3],inactive
c1ccc2c(c1)CCCC2C1=NCCN1 (stereo not drawn),Potency,[2],inactive
same,Potency,[4],inactive
same,Potency,[3],inactive
CO/N=C(/C(=O)N[C@@H]1C(=O)N2C(C(=O)[O-])=C(C[n+]3ccn4ncccc43)CS[C@H]12)c1nsc(N)n1,Potency,[2],inactive
same,Potency,[4],inactive
same,Potency,[3],inactive
Cc1cc2nc3c(=O)[nH]c(=O)nc-3n(C[C@H](O)[C@H](O)[C@H](O)CO)c2cc1C,Potency,[2],inactive
same,Potency,[4],inactive
same,Potency,[3],inactive
CCCCCCCCCCCC(=O)[O][Sn]([CH2]CCC)([CH2]CCC)[O]C(=O)CCCCCCCCCCC,Potency,[2],inactive
same,Potency,[4],inactive
same,Potency,[3],inactive
CC1(C)S[C@@H]2[C@H](NC(=O)C(c3ccccc3)S(=O)(=O)O)C(=O)N2[C@H]1C(=O)O (stereo partly drawn),Potency,[2],inactive
same,Potency,[4],inactive
same,Potency,[3],inactive
CN1CCN2c3ncccc3Cc3ccccc3C2C1 (stereo not drawn),Potency,[2],inactive
same,Potency,[4],inactive
same,Potency,[3],inactive
CC(C)[C@H](N)C(=O)OCC(CO)OCn1cnc2c(=O)[nH]c(N)nc21 (stereo partly drawn),Potency,[2],inactive
same,Potency,[4],inactive
same,Potency,[3],inactive
Cc1nc2ccc(CN(C)c3ccc(C(=O)N[C@@H](CCC(=O)O)C(=O)O)s3)cc2c(=O)[nH]1,Potency,[2],inactive
same,Potency,[4],inactive
same,Potency,[3],inactive
CC12CCC(CC1)C(C)(C)O2,Potency,[2],inactive
same,Potency,[4],inactive
same,Potency,[3],inactive
COc1ccc(C(=O)NCc2ccc(OCCN(C)C)cc2)cc1OC,Potency,[2],inactive
same,Potency,[4],inactive
same,Potency,[3],inactive
O=C(NC(Cc1cc(=O)[nH]c2ccccc12)C(=O)O)c1ccc(Cl)cc1 (stereo not drawn),Potency,[2],inactive
same,Potency,[4],inactive
same,Potency,[3],inactive
CC(C)CN(C[C@@H](OP(=O)(O)O)[C@H](Cc1ccccc1)NC(=O)O[C@H]1CCOC1)S(=O)(=O)c1ccc(N)cc1,Potency,[2],inactive
same,Potency,[4],inactive
same,Potency,[3],inactive
CCCCCCCCCCOc1cc2c(=O)c(C(=O)OCC)c[nH]c2cc1OCC,outcome,[2],inactive [at 5.34 µM]
same,outcome,[4],inactive [at 5.34 µM]
same,"activity change, negative = cytotoxicity",[3],1.57% [at 5.34 µM]
CC(CCc1ccc(O)cc1)NCCc1ccc(O)c(O)c1 (stereo not drawn),Potency,[2],inactive
same,Potency,[4],inactive
same,Potency,[3],inactive
NC(CS)C(=O)O (stereo not drawn),Potency,[2],inactive
same,Potency,[4],inactive
same,Potency,[3],inactive
CO/N=C(/C(=O)N[C@@H]1C(=O)N2C(C(=O)OCOC(=O)C(C)(C)C)=C(C)CS[C@H]12)c1csc(N)n1,Potency,[2],inactive
same,Potency,[4],inactive
same,Potency,[3],inactive
CC[C@H](C)C(=O)O[C@H]1C[C@H](O)C=C2C=C[C@H](C)[C@H](CC[C@@H](O)C[C@@H](O)CC(=O)O)[C@H]21,Potency,[2],inactive
same,Potency,[4],inactive
same,Potency,[3],inactive
